# Rows were chosen to be rich in hits. Some 11% of all compounds tested hit in one or more screens of this group.
# Vaccinia mCherry = vaccinia inhibition (mCherry reporter) | Potency, µM (series often up to 36.5 µM), inactives show at the top dose activity change, negative = inhibition, usual class: inhibitors | 310,000 tested, 0.63% active | Vaccinia virus mCherry reporter infection, fluorescence; calls by dose curve; tested in A549 cells; note: % is set by controls: 0 for no effect and ±100 for the full control effect; nearly all actives have a fitted effect of over 35% in size
# NS1 function inh = blocks influenza NS1 protein function. Potency, µM (top dose mostly 46.1 µM), without a hit: at the top dose activity, positive = more growth. AID 2326. 270,000 tested, 0.4% active; calls by dose curve; note: actives are rising curves; nearly all actives have a fitted effect of over 50% in size
#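 Compounds were scored for reversing the slow growth caused by influenza A NS1 in S. cerevisiae, measured by optical density at 600 nm. Assay medium contained 2% galactose at pH 6.0; NS1-free yeast of the same strain were the positive control.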
# Pf growth 48h = inhibits P. falciparum growth in the first generation, 48 h; 310,000 tested, 5.9% active; AID 504832; Potency, µM (highest dose often 28.7 µM), without a hit: top-dose activity change, negative = inhibition, usual class: inhibitors; P. falciparum luciferase growth in erythrocytes, 48 h; note: % is set by controls: 0 for no effect and ±100 for the full control effect
#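 Here the parasites carry a stable luciferase gene and grow inside erythrocytes in Albumax-based RPMI medium with compound for one erythrocytic cycle. Activity is scored as loss of luminescent signal.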
# HCV inhibitor = inhibitors of hepatitis C virus infection. AID 651820. Potency, µM (highest dose often 41.8 µM), without a hit: top-dose activity change, negative = inhibition, most hits filed as inhibitors. 340,000 tested, 3.4% active. Huh7.5.1 HCVcc-Cre infection, luciferase reporter, 44 h; note: % is set by controls: 0 for no effect and ±100 for the full control effect
#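 Seed cells (1,000/well) for 4 h; treat with compound and infect with HCVcc-Cre, moi about 0.5. Incubate 44 h, then detect luciferase activity.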
# Pf growth 96h = inhibits malaria parasite growth, 96 h; P. falciparum luciferase reporter growth, 96 h; Potency, µM (series often up to 28.7 µM), inactives show at the top dose activity change, negative = inhibition, hits mostly inhibitors; 320,000 tested, 6.9% active; AID 504834; note: % is set by controls: 0 for no effect and ±100 for the full control effect
#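 Erythrocytes infected with luciferase-expressing P. falciparum were dispensed at 2% hematocrit and 0.05% parasitemia (final), then incubated with compounds 96 hours at 37 C in 5% CO2. Luminescence after detection reagent addition reported growth.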
# Vaccinia Venus = inhibitors of vaccinia virus (Venus reporter) | Vaccinia virus Venus reporter expression, fluorescence | 330,000 tested, 0.46% active | AID 720580 | Potency, µM (series often up to 36.5 µM), without a hit: at the top dose activity change, negative = inhibition, hits mostly inhibitors; calls by dose curve; tested in A549 cells; note: % is set by controls: 0 for no effect and ±100 for the full control effect; nearly all actives have a fitted effect of over 30% in size
# Starred values were filed as active, the others as inactive; i = inactive; ? = inconclusive; . = no result shown; [ ] = another dose, or the depositor's remark. Unless noted, calls come from the whole dose curve; as a rule, active = well fitted inhibition curve with a large enough effect; inconclusive = small, poorly fitted or top-dose-only effect, or another doubt; inactive = no such curve, though single readings can be large or run the other way. Potency is the fitted concentration of half-maximal effect.
SMILES,Vaccinia mCherry,NS1 function inh,Pf growth 48h,HCV inhibitor,Pf growth 96h,Vaccinia Venus
CCN(CC)CCOC(=O)c1ccc(NC(=O)CCCN2C(=O)/C(=C\c3cccs3)SC2=S)cc1,.,?,2.3µM*,10µM*,4.1µM*,.
CC(C)Cn1cc(C(=O)NCCCN2CCC(C)CC2)c2c3ccccc3n(C)c2c1=O,12%,.,.,-20%,.,4%
CCC(CC)C(=O)Nc1c(C(=O)N2CCN(c3ccccc3)CC2)oc2ccccc12,-24%,-22%,10µM*,3%,-9%,-17%
CC(Oc1ccc2c(=O)c(-c3ccc(Cl)cc3)c(C(F)(F)F)oc2c1)C(=O)O (stereo not drawn),.,5%,10µM*,21%,29%,.
COc1ccccc1C(=O)Nc1ccc2c(c1)CC1(C(=O)N(C)C(=O)N(C)C1=O)C1CCCN21 (stereo not drawn),i,13%,?,2%,2.6µM*,1%
COc1ccc(CCNC(=O)CNC(=O)Cn2cnc3sc(C)c(C)c3c2=O)cc1OC,i,.,1%,-1%,?,-22%
CC(=O)Nc1nc2ccccc2n1Cc1ccccc1,-14%,-2%,?,-4%,12µM*,-4%
CC1(C)OC(=O)N(c2ccccc2)C12C=Cc1c(ccc3ccccc13)O2 (stereo not drawn),?,15%,13µM*,-29%,136%,-29%
O=C(O)CCc1ccc(S(=O)(=O)Nc2ccccc2N2CCCCC2)cc1,.,.,.,7%,.,.
COC(=O)c1cc(NCc2cccs2)ccc1N1CCOCC1,.,-3%,-6%,8%,8.3µM*,.
CCOC(=O)C1CCCN(C(=O)c2ccc3nc(-c4ccc(OC)c(OC)c4)c(-c4ccc(OC)c(OC)c4)nc3c2)C1 (stereo not drawn),.,-9%,?,2%,36%,.
CCOC(=O)CSc1nc2ccc(NC(=O)c3ccc(C)cc3)cc2s1,-7%,.,.,.,.,-10%
Cc1cc([N+](=O)[O-])nn1CC(=O)NCc1cccs1,.,2%,31%,11%,8.3µM*,-27%
CCC1=NN2C(=N)/C(=C/c3ccc(OS(=O)(=O)c4ccccc4)cc3)C(=O)N=C2S1,.,1%,?,0%,?,.
COc1ccccc1N1CCN(C(=O)c2ccc3[nH]c4c(c3c2)CC(C)CC4)CC1 (stereo not drawn),-25%,18%,?,11µM*,-83%,-10%
CSc1nc(NC(C)C)nc(NC(C)C)n1,-2%,.,.,16%,.,-20%
O=C(CSc1nc(Nc2ccccc2)nc(N2CCOCC2)n1)Nc1ccc([N+](=O)[O-])cc1,.,1%,12µM*,11µM*,.,.
Nn1c(COc2ccccc2F)nnc1SCC(=O)NC1CC1,0%,.,0%,19%,43%,1%
Cc1ccc(C(=O)Nc2cccc(C(F)(F)F)c2)cc1NC(=O)c1c[nH]c2cc(C(F)(F)F)ccc2c1=O,-11%,.,.,31%,.,-8%
O=C(Nc1ccc(CN2CCCCC2)cc1)c1cccc(Br)c1,-8%,-3%,?,?,?,-3%
COc1ccccc1Cn1nnc2c(=O)[nH]c(C3CCN(C(=O)c4ccc(C)cc4)CC3)nc21,.,-3%,?,-11%,38%,?
Nc1ncnc(Nc2ccccc2)n1,i,.,-2%,-5%,17%,-4%
OC(CN1CC=C(/C=C/c2ccc(Br)cc2)CC1)c1ccccc1 (stereo not drawn),?,10%,?,?,-29%,-13%
COc1cc(C)c(N(C(C)=O)c2ccccc2)c(C)c1,.,?,5.9µM*,2%,.,-10%
S=C(N/N=C/c1ccc2c(c1)OCO2)NC1CC2CCC1C2 (stereo not drawn),i,5%,2.1µM*,?,2.6µM*,-17%
SMILES,Vaccinia mCherry,NS1 function inh,Pf growth 48h,HCV inhibitor,Pf growth 96h,Vaccinia Venus
CC1(c2nnc(Cc3ccccc3)o2)CC(c2ccc(F)cc2)=NO1 (stereo not drawn),-16%,.,.,15%,.,2%
Cc1[nH]nc(C(F)(F)F)c1N=NN1CCOCC1,?,.,.,16µM*,.,?
COc1ccc(CC(=O)NCc2ccccn2)cc1OC,i[1.46 µM],-2%,10µM*,17%,4.7µM*,0%
COc1cc(N/N=C(\C)c2ccc(O)c(C)c2)nc(-c2ccccc2)n1,?,2%,?,?,?,-20%
COCC(=O)NCCc1nc2ccccc2[nH]1,-9%,7%,3%,9%,19%,11%
O=S(=O)(c1cccc(-c2cn3cccnc3n2)c1)N1CCOCC1,i,?,?,.,0%,-4%
Cc1ccccc1OCC(O)CNCCOc1ccc(C(N)=O)cc1 (stereo not drawn),.,.,-12%,.,-29%,.
CCCn1c(C)cc(/C=C(\C#N)C(=O)OCC(=O)N(CC)c2c(N)n(Cc3ccccc3)c(=O)[nH]c2=O)c1C,i,.,.,?,.,-11%
O=c1c2ccccc2nnn1CSc1ccccc1F,-3%,-15%,290%,3%,359%,-16%
CCN(CC)c1ccc(NC(=O)C2CCN(S(=O)(=O)c3ccc4c(c3)oc(=O)n4C)CC2)c(C)c1,-12%,.,.,.,.,-4%
COc1ccc(OC)c(CCNC(=O)CCCC(=O)n2ncc3cc(C)ccc32)c1,i,-21%,-17%,-21%,5%,-4%
O=S(=O)(c1ccc(OCC(O)CN2CCN(c3ccc(F)cc3)CC2)cc1)N1CCOCC1 (stereo not drawn),-8%,-1%,0%,-24%,9.3µM*,-23%
COc1ccc(NC(=O)C(=O)NNC(=O)c2cccs2)cc1,i,-7%,23%,-6%,3.7µM*,-15%
COc1ccccc1/C=C1/SC(=S)N(CCC(=O)Nc2cccnc2)C1=O,.,9%,16%,?,?,.
COc1ccc(C2=NN(C(=O)COc3ncnc4ccccc34)C(c3ccco3)C2)cc1 (stereo not drawn),-12%,-5%,-22%,-25%,?,-17%
O=C(O)c1ccc(N=Nc2c(O)[nH]c3ccc(Br)cc23)cc1,-21%,7%,?,9%,5.2µM*,-22%
CCc1ccc(-c2cc(C)no2)cc1S(=O)(=O)N1CCOc2ccccc21,i,19%,8.3µM*,11µM*,?,-12%
COc1ccc2sc(-c3ccccc3OC)c(-c3ccc(O)cc3)c2c1,-26%,.,?,?,2.3µM*,1%
O=C(O)Cc1c(-c2ccccc2)c2cc(Cl)ccc2[nH]c1=O,-29%,0%,9%,-10%,-22%,-1%
CCCCC[C@H]1CN(CCc2ccccc2)C(=O)[C@@H]1CC(=O)NCc1ccc(OC)cc1,?,-88%,-8%,?,39%,-21%
S=C(NCc1ccccc1)Nc1cccc2ccccc12,?,6%,?,10µM*,?,-11%

# Source: PubChem (National Center for Advancing Translational Sciences (NCATS))
